# Assay results: PubChem BioAssay AID463173 (ICCB-Longwood Screening Facility, Harvard Medical School, 2010)
# Screen size: about 52,000 compounds; about 4,300 (8.3%) were called active. No stated cut-off is given here; in the data, active means survival mostly below about 52% (no sharp cut-off); inactive means mostly above about 56%. What follows is part of a selection rich in actives, with near analogues and random picks from the rest.
# Tested on: DeltatarO mutant
# Assay: growth inhibition of S. aureus wild type versus tarO mutant, primary screen, teichoic acid synthesis inhibitors, RN4220, OD600 (AID 463173)
# Conditions: OD600, 18 h, stronger effect = lower value, screened at 18.75 µg/mL (by protocol)
row,SMILES,survival
1,Cc1ccc(CNC(=O)c2oc3ccc(S(=O)(=O)N4CCC(C)CC4)cc3c2C)cc1,57% (inactive)
2,CCCNC(=O)c1cc(-c2ccccc2)on1,95% (inactive)
3,Cc1ccccc1NC(=O)CSC1=Nc2ccccc2C2=NC(CCC(=O)NCc3ccccc3)C(=O)N12 (configuration not stated),89% (inactive)
4,O=C(O)CCn1cnc2sc3c(c2c1=O)CCCC3,105% (inactive)
5,O=C(Cn1ncc2c3ccccc3n(Cc3ccc(Cl)cc3)c2c1=O)NCCC1=CCCCC1,89% (inactive)
6,CC1(C)Cc2ccccc2-c2nc(NN)[nH]c(=O)c21,67% (inactive)
7,Cn1c(=O)n(C)c2cc(/C=N/NC(N)=S)ccc21,98% (inactive)
8,Cc1cc(C)c(S(=O)(=O)NCCc2sc3nc(-c4ccc(F)cc4)nn3c2C)c(C)c1,79% (inactive)
9,COc1ccc(CNC(=O)c2ccc(CSc3nc4ccncc4n3Cc3ccccc3F)cc2)cc1,62% (inactive)
10,Cc1c(C(=O)NCCN(C)C)oc2c1-c1nn(Cc3ccccc3Cl)cc1CC2,110% (inactive)
11,COc1ccc(CNC(=O)c2cc(-c3ccc(OC)cc3)nc3n[nH]c(-c4cccc([N+](=O)[O-])c4)c23)cc1,68% (inactive)
12,COc1ccc(C2C(C#N)=C(N)Oc3cc4c(cc32)OCO4)cc1 (configuration not stated),79% (inactive)
13,CC(=O)Nc1cc(-c2ccccc2)nn1Cc1cccc(Cl)c1,57% (inactive)
14,O=C(Nc1cccc(-c2nc3ccccc3o2)c1)c1cccc2c(Cl)cccc12,46% (inactive)
15,COc1ccccc1CNC(=O)c1ccc2c(c1)N(Cc1cccc(C)c1)C(=O)c1ccccc1S2(=O)=O,87% (inactive)
16,Fc1ccccc1Cn1c(-c2ccccc2)nc2ccccc21,1% (active)
17,COc1ccc(C)cc1-n1c(-c2ccc(Cl)cc2)cc2c1CC(C)(C)CC2=O,86% (inactive)
18,NC(=O)c1c(NC(=O)CS(=O)(=O)c2ccc(Cl)cc2)sc2c1CCCCC2,82% (inactive)
19,O=C(/C=C/c1cn(CC(O)CN2CCCCCC2)c2ccccc12)c1ccc(Br)cc1 (configuration not stated),-3% (active)

row,SMILES,survival
1,COc1cccc(CCNC(=O)Cn2c(-c3cccs3)cc3ccccc32)c1,70% (inactive)
2,COc1ccc(CNC(=O)CCNS(=O)(=O)c2ccc3c(c2)CCCC(=O)N3)cc1,119% (inactive)
3,COc1cccc(CNC(=O)COCc2cc(-c3ccc4c(c3)OCO4)on2)c1,37% (active)
4,CC(=O)Nc1cc2c(cc1C(=O)c1ccccc1)OCCO2,108% (inactive)
5,COC(=O)c1ccccc1NC(=O)CCCn1c(C)c2cnn(-c3ccccc3)c(=O)c2c1C,90% (inactive)
6,CCOC(=O)c1ccc(N2C(=O)c3n[nH]c(-c4cccs4)c3C2c2cccc(OC)c2)cc1 (configuration not stated),97% (inactive)
7,CCOC(=O)c1c(NC(=O)c2nc(S(C)(=O)=O)ncc2Cl)sc(C(C)=O)c1C,6% (active)
8,O=C(Nc1nnc(S(=O)(=O)N2CCCCC2)s1)c1ccc(F)cc1,79% (inactive)
9,Cc1cc(C)cc(OCC(=O)Nc2nc(-c3ccc(F)cc3)ns2)c1,89% (inactive)
10,CCOc1ccc(-c2cc(C(=O)NCc3ccc(C)cc3)c3ccccc3n2)cc1,87% (inactive)
11,CCOC(=O)c1c(C)c(-c2ccccc2)n(CC(=O)Nc2ccc(OCC)cc2)c1C,73% (inactive)
12,COCCCNC(=O)CSC1=Nc2ccccc2C2=NC(CCC(=O)NCc3ccccc3OC)C(=O)N12 (configuration not stated),78% (inactive)
13,CCCc1cc(=O)[nH]c(Nc2ccc(C)c(O)c2)n1,57% (inactive)
14,CCc1ccc(C2CC(=O)c3c([nH]c(C(=O)OC4CCCC4)c3C)C2)cc1 (configuration not stated),97% (inactive)
15,CCN(CC)C(NC(=O)c1ccccc1)C(=O)c1ccccc1 (configuration not stated),85% (inactive)
16,CCc1ccc(NC(=O)CSC2=Nc3ccccc3C3=NC(CC(=O)NCc4ccc5c(c4)OCO5)C(=O)N23)cc1 (configuration not stated),107% (inactive)
17,Oc1ccc(/C=C/c2nc(-c3ccccc3O)n(-c3ccccc3)n2)c(O)c1,-3% (active)
18,Cc1cc(NC(=O)c2ccccc2Cl)ccc1NC(=O)c1ccccc1,77% (inactive)
19,CC(C)CCSc1nc2c(c(=O)n(C)c(=O)n2C)n1Cc1ccccc1Cl,34% (active)

row,SMILES,survival
1,COc1ccc(CCn2nnnc2CN2CCN(Cc3ccccc3)CC2)cc1OC,82% (inactive)
2,CCOC(=O)C1CCCN(C(=O)c2ccc3c(c2)N(Cc2cccc(Cl)c2)C(=O)c2ccccc2S3(=O)=O)C1 (configuration not stated),64% (inactive)
3,Cc1cc(C)n(CCc2nc3c4ccccc4nc(N4CCN(c5cccc(C)c5C)CC4)n3n2)n1,86% (inactive)
4,c1ccc(-c2noc(-c3cccnc3NCc3ccco3)n2)cc1,60% (active)
5,COc1ccc(OC)c(CNc2ncc(-c3ccc(Cl)cc3)n2C)c1,25% (active)
6,CC(Oc1ccc(F)cc1)C(=O)N1CCC(c2nc3ccccc3s2)CC1 (configuration not stated),58% (inactive)
7,CCc1ccc(C2=C(C)C(N3CCC(C(=O)NCc4ccccc4)CC3)=NS2(=O)=O)cc1,89% (inactive)
8,COc1ccc(Nc2nc3ccc(Cl)cc3n3nnnc23)cc1OC,102% (inactive)
9,Cc1oc(-c2ccccc2)nc1Cn1c(=O)cc(-c2ccccc2)c2c(C)nn(C)c21,92% (inactive)
10,O=C(NCCc1csc2nc(-c3ccccc3F)nn12)C(=O)Nc1cc(F)ccc1F,79% (inactive)
11,CCOc1ccc(-n2c(=O)c3c(C)c(C(=O)N(C)C)sc3n(Cc3cc(C)ccc3C)c2=O)cc1,0% (active)
12,O=C(Nc1cccc(C(F)(F)F)c1)c1cccnc1NCCO,77% (inactive)
13,CCn1ccc2cc(S(=O)(=O)N3CCCN(C(=O)Nc4ccc(C)c(F)c4)CC3)ccc21,73% (inactive)
14,COc1ccc(-c2noc(CN(C(=O)c3cc(OC)c(OC)cc3OC)C(C)C)n2)cc1,74% (inactive)
15,CN(Cc1ccccc1)c1nc2c(S(=O)(=O)c3cccc(Cl)c3)nnn2c2ccsc12,36% (active)
16,CCNC(=O)C1CCN(c2nc3ccccc3nc2C(F)(F)F)CC1,144% (inactive)
17,Cc1ccc(CSc2oc(-c3ccco3)nc2S(=O)(=O)c2ccc(Cl)cc2)cc1,63% (inactive)
18,O=C(CSc1nc2c([nH]c3ccccc32)c(=O)n1-c1ccccc1)N1CCCC1,84% (inactive)
19,Cc1ccc(-n2c(=O)c3c4c(sc3n(Cc3cc(=O)n5cc(Cl)ccc5n3)c2=O)CCC4)cc1C,169% (inactive)
